Pf growth 96h = P. falciparum growth inhibition at 96 hours; P. falciparum luciferase reporter growth, 96 h; Potency, µM (series often up to 28.7 µM), for the others: at the highest dose activity change, negative = inhibition, usual class: inhibitors; hit rate 6.9% among 320,000; note: % is set by controls: 0 for no effect and ±100 for the full control effect
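Erythrocytes infected with luciferase-expressing P. falciparum were dispensed at 2% hematocrit and 0.05% parasitemia (final), then incubated with compounds 96 hours at 37 C in 5% CO2. Luminescence after detection reagent addition reported growth.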
NS1 inh = blocks influenza NS1 protein function; Potency, µM (doses to about 46.1 µM), inactives show top-dose activity, positive = more growth; hit rate 0.4% among 270,000; calls by dose curve; note: actives are rising curves; nearly all actives have a fitted effect of over 50% in size
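OD600 was taken as the measure of yeast growth restored by compound in an NS1-expressing S. cerevisiae strain. Cells had been washed out of glucose medium and diluted 1:100 into galactose -URA medium, pH 6.0.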
SARS PLP yeast = inhibitors of SARS-CoV papain-like protease in yeast | S. cerevisiae expressing SARS-CoV PLpro, growth rescue | Potency, µM (highest dose often 32.9 µM), inactives show at the highest dose activity, positive = growth rescue, hits mostly activators | hit rate 0.19% among 330,000 | AID 485353; calls by dose curve; note: 0% is about no effect; nearly all actives have a fitted effect of over 55% in size
Pf growth 48h = inhibits P. falciparum growth in the first generation, 48 h. Potency, µM (titrated, usually from 28.7 µM), for the others: top-dose activity change, negative = inhibition, usual class: inhibitors. P. falciparum luciferase growth in erythrocytes, 48 h. hit rate 5.9% among 310,000; note: % is set by controls: 0 for no effect and ±100 for the full control effect
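Here the parasites carry a stable luciferase gene and grow inside erythrocytes in Albumax-based RPMI medium with compound for one erythrocytic cycle. Activity is scored as loss of luminescent signal.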
* = called active by the depositor; i = inactive; ? = inconclusive; nt = no result shown; [ ] = dose if it differs, or a comment. This is a sample that favours compounds with a hit; in the whole collection about 10% have one here. Unless noted, calls come from the whole dose curve; as a rule, active = well fitted inhibition curve with a large enough effect; inconclusive = small, poorly fitted or top-dose-only effect, or another doubt; inactive = no such curve, though single readings can be large or run the other way. Potency is the fitted concentration of half-maximal effect.

SMILES | Pf growth 96h | NS1 inh | SARS PLP yeast | Pf growth 48h
O=C(Nc1ccncc1)c1cc2ccccc2cc1O | 8.3µM* | nt | -23% | ?
[O-][N+](CCO)(CCO)c1ncnc2nc[nH]c12 | nt | -3% | nt | nt
CCCNC(=O)N1[C@H]2CC[C@@H]1C(C(=O)OC)=C(c1ccc(F)cc1OCc1ccccc1)C2 | ? | nt | -6% | ?
O=C(NNC1=Nc2cccc3cccc1c23)c1ccc(Br)cc1 | -27% | -31% | 1% | 12µM*
Cc1cc2c(c(=O)n1Cc1ccccc1)C1O[C@](CCCCN3C(=O)c4ccccc4C3=O)(Cc3cc(C#N)ccc31)O2 | ? | 20% | 8%[6.58 µM] | ?
CCOc1ccc(S(=O)(=O)N2CCOCC2)cc1NC(=O)C1CSC2(C)CCC(=O)N12 (stereo not drawn) | -5% | nt | 4% | -7%
COC(=O)C1=C(c2ccc(F)cc2OCc2ccccc2)C[C@@H]2CC[C@H]1N2C(=O)NC1CCN(Cc2ccccc2)CC1 | ? | nt | 1% | 13µM*
COc1cccc(/C(O)=C/c2nc3ccc(C(=O)NCCc4cccc(C)c4)cc3[nH]c2=O)c1 | -10% | 21% | 7% | 8.3µM*
Cc1cccc(C)c1NC(=S)NN(Cc1ccccc1)c1ccccc1 | 4.7µM* | 13% | 14% | nt
CCOc1ccc(-n2c(-c3ccccc3)c[n+]3c2CCCCC3)cc1 | ? | 2% | 9% | ?
O=c1ccc2c(OCCCCc3ccccc3)c3ccoc3cc2o1 | nt | -15% | nt | nt
COc1ccccc1CC(=O)N1CCC(n2nccc2NC(=O)C2CCOC2)CC1 (stereo not drawn) | -13% | 6% | 23% | 3%
CC(C(=O)Nc1ccccc1-c1ccccc1)N1CCCCC1 (stereo not drawn) | ? | 5% | -5% | nt
O=C(NCCc1ccccc1)Nc1cccc(Cl)c1 | 2.9µM* | -29% | -38% | -4%
C=CCn1c(SCC(=O)NC)nc2sc3c(c2c1=O)CCC3 | nt | -6% | -7% | ?
Oc1ccccc1CNCCCNCc1ccccc1O | 238% | 0% | -9% | 8.3µM*
COc1ccc2cc(C(=O)C3CCCN(C(=O)c4csnn4)C3)ccc2c1 (stereo not drawn) | ? | -10% | -2% | ?
CCOC(=O)c1cnc2cc(-c3ccc(Cl)cc3)nn2c1N | 123% | -15% | 3% | 34%
Nc1ncnc2nc(-c3ccc(C[P+](c4ccccc4)(c4ccccc4)c4ccccc4)cc3)[nH]c12 | nt | -4% | nt | nt
O=C(c1cccc(F)c1)N1CCN(Cc2ccco2)CC1 | 6.6µM* | 7% | 1% | 8%
Cc1nn(C)c(C(=O)Nc2c(C)nn(Cc3c(F)c(F)c(F)c(F)c3F)c2C)c1Br | ? | 1% | -8% | -10%
O=C(NCc1ccccn1)C(=O)NCC1OCCN1S(=O)(=O)c1ccc(Cl)cc1 (stereo not drawn) | -5% | -2% | 3% | 89%
Cc1cccc(-n2ccc(=O)c(C(=O)Nc3ccc(S(=O)(=O)N4CCOCC4)cc3)n2)c1 | 12µM* | 10% | 12% | -29%
C#CCOCCOCCOCCNc1nc(N2CCN(C(=O)CCCCCCCCCCNC(=O)[C@H](CCCCN)n3cc(C)nn3)CC2)nc(N2CCN(C(=O)CCCCCCCCCCNC(=O)[C@H](CCCCN)n3cc(CCCC(=O)O)nn3)CC2)n1 | ? | nt | 6% | 10µM*
COc1ccccc1N(C)S(=O)(=O)c1ccc(C(=O)N(C)Cc2ccc(Cl)s2)cc1 | ? | nt | -1% | 12µM*
SMILES | Pf growth 96h | NS1 inh | SARS PLP yeast | Pf growth 48h
COc1ccc(OCCSc2nnc(CCNC(=O)c3ccc(Cl)c(Cl)c3)n2C)cc1 | -23% | 13% | -1% | ?
O=C(Nc1ccccc1C(=O)N1CCOCC1)c1ccco1 | ? | 5% | -12% | 0%
OC(CNC1CCCCCCC1)c1ccccc1 (stereo not drawn) | ? | nt | -3% | ?
Cc1cc(C(=O)OC(C(=O)Nc2ccc(C)c(Cl)c2)c2ccccc2)c(C)o1 (stereo not drawn) | ? | 7% | -14% | 10µM*
CC1CCCCC1NC(=O)c1cccc(NC2=NC3CS(=O)(=O)CC3S2)c1 (stereo not drawn) | -4% | 0% | 1% | -8%
C#CC[N+](C)(C)CC#Cc1ccc(Cl)cc1 | ? | -3% | -18% | 1.7µM*
NCCCn1c(C(=O)c2cc(Cl)c(N)c(Cl)c2)c2ccc([N+](=O)[O-])cc2[n+]1[O-] | ? | nt | 8% | 12µM*
CC(NC(=O)c1c(F)cccc1Cl)c1ccc(-n2ccnc2)cc1 (stereo not drawn) | -5% | -4% | -2% | -19%
O=C1c2ccc3c4c(ccc(c24)C(=O)N1CCCCO)C(=O)N(CCCCO)C3=O | -4% | nt | 8% | 0.74µM*
Cc1ccc(C(=O)NCCNC(=O)COc2ccccc2Cl)cn1 | 7% | -8% | 2% | 7%
COC(=O)C1=C(c2c(C)noc2C)C[C@@H]2CC[C@H]1N2C(=O)N1CCC(O)(c2ccc(Cl)cc2)CC1 | ? | nt | 2% | 6.6µM*
CCN(CC)S(=O)(=O)c1ccc(N2CCN(C)CC2)c(NC(=O)CSCC(=O)Nc2cccc(C)c2)c1 | ? | nt | 7% | 17µM*
COc1ccc(CCNC(=O)CSc2nc3[nH]ncc3c(=O)n2-c2ccccc2Br)cc1OC | 39% | nt | -1% | ?
CCCCc1cc(=O)oc2cc(C)cc(OCC(=O)NCCN3CCOCC3)c12 | ? | 4% | -9% | ?
CC1=CC(C)(C)N(S(=O)(=O)c2ccc(C)cc2)c2ccc(C)cc21 | 10µM* | -71% | -28% | nt
CCN1CCN(C(=O)CCn2c(=O)c3cccn3c3cccnc32)CC1 | ? | 8% | -3% | 6%
O=C(NCCc1ccccc1)C1CCN(S(=O)(=O)c2ccccc2)CC1 | 0% | -1% | 3% | nt
COc1ccc(NC(=O)CNc2cccc(C#N)c2)cc1Cl | -21% | -2% | -5% | 10%
COc1ccc(/C=C/C(=O)Nc2cccc(S(=O)(=O)N3CCCC3)c2)cc1OC | ? | nt | -1% | 13µM*
Cc1nnsc1C(=O)N1CCCC(N2CCN(c3ccc(F)cc3)CC2)C1 (stereo not drawn) | 33% | 5% | 0.71µM* | 0%
N=c1c(C(=O)NCCc2ccccc2)cc2c(=O)n3ccccc3nc2n1CCCN1CCOCC1 | ? | 5% | -2% | 2.1µM*
COc1ccc(NC(=O)C(=O)NCCN2CCN(C(=O)c3ccco3)CC2)cc1 | 0.93µM* | nt | -2% | 10%
N#Cc1c(N2CCCC(O)C2)nc(N)c2c(N)nc3c(c12)CC(=O)N3C12CC3CC(CC(C3)C1)C2 (stereo not drawn) | 0.21µM* | 28% | -3% | ?
CCOC(=O)Cc1nc2cc(Cl)ccc2o1 | 2% | 2% | -1% | 27%
CCOC(=O)c1cccc(-[n+]2c(-c3ccccc3)cc(-c3ccccc3)cc2-c2ccccc2)c1 | 0.59µM* | nt | 5% | 1.9µM*
SMILES | Pf growth 96h | NS1 inh | SARS PLP yeast | Pf growth 48h
COCCn1c(=NC(=O)/C=C/c2ccccc2)sc2cc(NC(C)=O)ccc21 | 2.6µM* | -4% | 15% | ?
Cc1nnc(NC(=O)C23CC4CC(CC(C4)C2)C3)s1 | 11% | 2% | 1% | -3%
Clc1ccc(/C(Cc2nc3ccccc3[nH]2)=N\Nc2ccccc2)cc1 | ? | -3% | -7% | ?
CCCC(NC(=O)C(C)N1CCN(S(=O)(=O)c2ccccc2)CC1)c1ccccc1 (stereo not drawn) | 10µM* | nt | -3% | -23%
Nc1ccc(CCn2ccnc2)cc1 | ? | 9% | -1% | ?
CCOC(=O)Cc1c(C)nc2cc(C)nn2c1C | 13µM* | 1% | 0% | -1%
N#CC1=C(N)Oc2c(oc(CO)cc2=O)C1c1ccccc1[N+](=O)[O-] (stereo not drawn) | -4% | 2% | 0% | 4%

Screening results deposited in PubChem BioAssay by National Center for Advancing Translational Sciences (NCATS).
